# From PubChem BioAssay (NCI)
# About 83,000 compounds went through this panel and 20% of them were active in at least one assay; those are over-represented in the sample as a whole.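 Percent growth is the endpoint: 0 to 100 indicates growth inhibition (40 means 60% inhibition), 0 means no net growth, and negative values indicate cell death.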 Unmarked numbers belong to inactive results. The source made the active and inactive calls. Rule for the calls: active = growth percent below 10; inactive = the rest.
# Columns and labels:
# Test in all cases: NCI-60 one-dose screen, 48 h (100 = growth as untreated, 0 = no growth, -100 = all killed)
# Conditions in all cases: 10 µM unless noted
# NCI-H226 lung = test system: NCI-H226 lung
# NCI-H322M lung = test system: NCI-H322M lung
# HOP-62 NSCLC = test system: HOP-62 NSCLC
# NCI-H460 lung = test system: NCI-H460 lung
# HOP-92 NSCLC = test system: HOP-92 NSCLC
# NCI-H522 lung = test system: NCI-H522 lung
# A549/ATCC NSCLC = test system: A549/ATCC NSCLC
# 786-0 renal = test system: 786-0 renal
# COLO 205 colon = test system: COLO 205 colon
Compound,growth (NCI-H226 lung),growth (NCI-H322M lung) [%],growth (HOP-62 NSCLC),growth (NCI-H460 lung),growth (HOP-92 NSCLC),growth (NCI-H522 lung),growth (A549/ATCC NSCLC),growth (786-0 renal),growth (COLO 205 colon)
COc1cc2nc(Cc3ccc(C)cc3)[nH]c(=O)c2cc1OC,95.9%,236,104%,107%,69.1%,92.8%,49.3%,103%,123%
CN(C)C(=O)OCc1nc2c(N3CCOCC3)nc(-c3ccccc3)nc2n1C,-66.1% (active),53.4,-46.9% (active),-71.8% (active),-68.4% (active),,-29.6% (active),-71.3% (active),
NNC(=O)/C(=C\c1ccc([N+](=O)[O-])cc1)CC(=O)c1ccc(Cl)c(Cl)c1,,84.3,83.3%,90.5%,103%,77.2%,78.9%,92.9%,100%
COc1ccc(-c2nc(SC(C)C)nc(NNC(N)=O)c2C#N)cc1,95.4%,94.2,83.7%,94.5%,78%,63.4%,88.6%,95.5%,117%
CC(Oc1ccc(C(=O)NS(=O)(=O)C(C)(C)C)cc1C(F)(F)F)c1ccc(Oc2ccccc2)cn1 (centres undefined),81.5%,88.3,78.2%,96.9%,73.1%,17.2%,94.5%,77.7%,77.1%
N/C(=N\N=C\c1cc2ccccc2s1)N/N=C/c1cc2ccccc2s1,99.5%,108,110%,102%,97%,91.8%,106%,5.55% (active),112%
C=C1C(=O)O[C@H]2[C@H]1CC/C(COC(=O)NCCc1c[nH]c3ccc(Cl)cc13)=C\CC[C@@]1(C)O[C@@H]21,30.7%,81.6,64.6%,17.5%,-71% (active),-80.1% (active),56.5%,-78.7% (active),-70.9% (active)
COc1ccccc1/C=N/NC1=NC2C(N1)N(C)C(=O)N2C (centres undefined),90.4%,95.5,92%,102%,93.5%,103%,102%,102%,101%
CCOC(=O)c1c(C)nc2c(c1N)C(=O)C(=O)N2Cc1ccc(C(F)(F)F)cc1,73.2%,97.3,60.5%,93.7%,50.3%,31%,84.3%,33.9%,101%
Cn1c(COC(=O)NCCc2ccccn2)nc2c(N3CCOCC3)nc(Cl)nc21,25.2%,78.9,42.3%,38.3%,-29.5% (active),-24% (active),44.2%,-74.7% (active),-41.1% (active)
Clc1nc(Nc2ccccc2)nc(Nc2ccccc2)n1,91.2%,96.3,81.5%,109%,77.9%,83.8%,104%,84.4%,108%
N#CSCC1CC(O)(c2ccccc2)C(c2ccccc2)C(c2ccc(F)cc2)O1 (centres undefined),63.1%,60.4,60.3%,25.2%,1.42% (active),25.2%,63.1%,3.08% (active),22.1%
CCCc1cc2c(cc1Br)OCO2,106%,108,84%,106%,86.9%,87.9%,80.7%,89.3%,109%
